Activity calls are given as the source filed them.
What was measured:
Albumin (Bos taurus) = Albumin (Bos taurus) (UniProt P02769); assay: compounds binding labelled BSA control protein – biochemical, small-molecule microarray, Alexa647 label, 635/667 nm fluorescence, artefact control for SMM control protein annotation, profiling panel (AID 1118); conditions: BSA-A647 binding, fluorescence 635 nm, higher = more signal;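 further: score merges 667 nm emission intensity and signal-to-noise per printed compound spot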
Sequence of Albumin (Bos taurus) (P02769 whole entry, looked up): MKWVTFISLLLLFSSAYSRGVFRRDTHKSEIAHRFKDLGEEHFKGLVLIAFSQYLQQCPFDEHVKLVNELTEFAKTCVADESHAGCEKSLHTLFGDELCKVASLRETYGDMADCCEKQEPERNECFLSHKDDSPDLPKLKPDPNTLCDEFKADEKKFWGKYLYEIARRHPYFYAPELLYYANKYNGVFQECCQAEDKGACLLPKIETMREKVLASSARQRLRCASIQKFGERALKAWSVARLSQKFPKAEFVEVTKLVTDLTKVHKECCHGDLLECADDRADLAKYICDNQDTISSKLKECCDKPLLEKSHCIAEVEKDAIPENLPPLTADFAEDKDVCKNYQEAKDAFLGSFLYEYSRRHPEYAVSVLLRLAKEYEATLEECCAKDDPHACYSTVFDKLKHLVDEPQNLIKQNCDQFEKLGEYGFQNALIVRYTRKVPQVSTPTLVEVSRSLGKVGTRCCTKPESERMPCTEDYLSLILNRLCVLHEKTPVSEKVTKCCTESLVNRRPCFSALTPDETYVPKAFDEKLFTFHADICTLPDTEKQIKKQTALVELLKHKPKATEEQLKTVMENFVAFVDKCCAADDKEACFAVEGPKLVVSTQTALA

[1] = probe aXIP binding to arrayed compounds – biochemical, NeuroSMM set, 635/667 nm fluorescence, primary screen (AID 1119); conditions: small-molecule microarray, higher = more signal, called active from +8 up or from −8 down;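 further: probe is the protein aXip251-270 applied at 1 µg/mL to compound-printed slides; binding of probe to printed compounds measured as 667 nm fluorescence plus signal to noise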
[2] = probe aNOTCH3 binding on compound microarray – biochemical, small-molecule microarray, 635/667 nm fluorescence, primary screen (AID 1120); conditions: higher = more signal;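 further: probe is a biotin-tagged antibody raised against NOTCH3 rather than NOTCH3 protein; score merges spot fluorescence near 667 nm with spot signal to noise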
[3] = probe aNOTCH2 binding on compound microarray – biochemical, small-molecule microarray, 635/667 nm fluorescence, primary screen (AID 1121); conditions: higher = more signal;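 further: score merges feature fluorescence read at 667 nm with its signal to noise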
[4] = biological target: Carbonic anhydrase 2 (Homo sapiens) (UniProt P00918); assay: compounds binding carbonic anhydrase 2 – biochemical, small-molecule microarray, Alexa647-labelled CAII, profiling panel (AID 1122); conditions: CAII-A647 binding fluorescence, higher = more signal
[5] = COS7 lysate on small-molecule microarray, probe aHis, 635 nm (AID 1123); conditions: COS7 cell lysate, fluorescence, higher = more signal;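 further: z-score combines 667nm fluorescence intensity with signal-to-noise per printed compound spot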
[6] = probe aLAP1 signal on lysate-treated microarray – cell lysate, small-molecule microarray, COS7 lysate, primary screen (AID 1124); conditions: probe aLAP1, fluorescence, higher = more signal;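 further: lysate comes from COS7 cells expressing LAP1 and is applied at 0.3 µg/mL; score merges spot fluorescence near 667 nm with signal-to-noise over triplicate slides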
Sam68 (KHDRBS1) = assay: compounds binding KHDRBS1 protein – biochemical, small-molecule microarray, 635 nm fluorescence, primary screen (AID 1125); conditions: higher = more signal;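 further: score merges 667 nm channel intensity with signal to noise over triplicate slides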
[7] = tested on: Chordin-like protein 2 (CHRDL2); assay: compounds binding chordin-like 2 – biochemical, small-molecule microarray, 635 nm fluorescence, primary screen (AID 1126); conditions: fluorescence 635 nm, higher = more signal;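 further: printed compound slides probed with Chrdl2 protein at 4 µg/mL for 1 h at 4 C; score merges 667 nm emission intensity with signal to noise over three replicate slides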
[8] = biological target: Concanavalin-A (Canavalia ensiformis) (UniProt P02866); assay: compounds binding concanavalin A lectin – biochemical, small-molecule microarray, Alexa647 label, 635 nm, artefact control for SMM control protein annotation, primary screen (AID 1127); conditions: ConA-A647 binding fluorescence, higher = more signal;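 further: z combines 667 nm emission intensity with signal-to-noise across three replicate slides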
Sequence of Concanavalin-A (Canavalia ensiformis) (P02866 whole entry, looked up): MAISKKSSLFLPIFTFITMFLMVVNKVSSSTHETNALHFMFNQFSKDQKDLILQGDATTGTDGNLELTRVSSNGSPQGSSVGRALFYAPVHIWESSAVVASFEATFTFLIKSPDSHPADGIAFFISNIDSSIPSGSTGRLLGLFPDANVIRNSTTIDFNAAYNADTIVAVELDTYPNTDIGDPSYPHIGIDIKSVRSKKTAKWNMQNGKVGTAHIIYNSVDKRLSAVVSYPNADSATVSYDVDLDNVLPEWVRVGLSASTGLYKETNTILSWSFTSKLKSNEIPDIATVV

[9] = compounds binding Alexa647 anti-His antibody – biochemical, small-molecule microarray, 635 nm fluorescence, artefact control for SMM control protein annotation, primary screen (AID 1128); conditions: higher = more signal;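 further: score merges feature fluorescence with signal-to-noise for each printed compound spot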
[10] = tested on: Human papillomavirus type 1a E7 protein (residues 1-88); assay: HPV1a E7 small-molecule binders, primary screen, biochemical, small-molecule microarray, residues 1-88, 635 nm (AID 1129); conditions: small-molecule microarray binding, fluorescence 635 nm; higher = more signal
[11] = biological target: Focal adhesion kinase 1 (Homo sapiens) (UniProt Q05397); assay: PTK2 protein binding on printed compound slides – biochemical, small-molecule microarray, 635/667 nm fluorescence, BSA, DTT, primary screen (AID 1130); conditions: 635 nm fluorescence, higher = more signal;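 further: composite of spot emission at 667 nm and signal to noise over triplicate slides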
Sequence of Focal adhesion kinase 1 (Homo sapiens) (Q05397 whole entry, looked up): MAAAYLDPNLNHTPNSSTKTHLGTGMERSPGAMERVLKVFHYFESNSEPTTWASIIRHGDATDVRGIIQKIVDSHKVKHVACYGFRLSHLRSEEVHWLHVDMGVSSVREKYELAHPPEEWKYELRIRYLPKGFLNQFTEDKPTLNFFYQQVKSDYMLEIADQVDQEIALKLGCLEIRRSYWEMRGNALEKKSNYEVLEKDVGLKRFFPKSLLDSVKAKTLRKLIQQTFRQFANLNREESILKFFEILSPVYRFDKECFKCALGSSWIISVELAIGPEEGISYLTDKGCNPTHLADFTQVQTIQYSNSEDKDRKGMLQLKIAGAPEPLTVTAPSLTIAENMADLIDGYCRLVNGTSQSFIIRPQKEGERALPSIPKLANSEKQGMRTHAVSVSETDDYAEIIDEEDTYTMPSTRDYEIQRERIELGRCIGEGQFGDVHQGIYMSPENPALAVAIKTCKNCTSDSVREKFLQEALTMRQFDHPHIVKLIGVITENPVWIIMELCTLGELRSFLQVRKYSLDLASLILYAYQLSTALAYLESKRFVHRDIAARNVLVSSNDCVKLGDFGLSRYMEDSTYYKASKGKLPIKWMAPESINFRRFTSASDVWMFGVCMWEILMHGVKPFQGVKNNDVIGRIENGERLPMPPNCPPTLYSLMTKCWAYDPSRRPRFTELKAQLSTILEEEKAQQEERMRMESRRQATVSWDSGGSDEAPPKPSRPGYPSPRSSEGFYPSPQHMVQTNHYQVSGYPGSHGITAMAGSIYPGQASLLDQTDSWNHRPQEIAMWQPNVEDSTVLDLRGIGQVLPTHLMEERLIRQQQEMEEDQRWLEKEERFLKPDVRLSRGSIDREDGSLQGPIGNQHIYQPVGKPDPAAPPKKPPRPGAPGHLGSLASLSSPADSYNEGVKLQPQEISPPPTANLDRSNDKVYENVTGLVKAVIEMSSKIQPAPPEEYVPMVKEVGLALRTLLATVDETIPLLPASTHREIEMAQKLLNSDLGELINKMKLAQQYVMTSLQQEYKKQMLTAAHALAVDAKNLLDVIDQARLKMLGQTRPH

[12] = tested on: Fibrinogen (Alexa647-labelled); assay: Alexa647-fibrinogen binding to printed small molecules – biochemical, small-molecule microarray, 635/667 nm fluorescence, artefact control for SMM control-protein annotation, profiling panel (AID 1131); conditions: fibrinogen-A647 binding fluorescence, higher = more signal;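 further: z-score merges 667 nm fluorescence with per-spot signal-to-noise over triplicate slides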
[13] = biological target: Follistatin (Homo sapiens) (UniProt P19883); assay: FST protein binding to printed compounds – biochemical, small-molecule microarray, 635/667 nm fluorescence, primary screen (AID 1132); conditions: 635 nm fluorescence, higher = more signal
Sequence of Follistatin (Homo sapiens) (P19883 whole entry, looked up): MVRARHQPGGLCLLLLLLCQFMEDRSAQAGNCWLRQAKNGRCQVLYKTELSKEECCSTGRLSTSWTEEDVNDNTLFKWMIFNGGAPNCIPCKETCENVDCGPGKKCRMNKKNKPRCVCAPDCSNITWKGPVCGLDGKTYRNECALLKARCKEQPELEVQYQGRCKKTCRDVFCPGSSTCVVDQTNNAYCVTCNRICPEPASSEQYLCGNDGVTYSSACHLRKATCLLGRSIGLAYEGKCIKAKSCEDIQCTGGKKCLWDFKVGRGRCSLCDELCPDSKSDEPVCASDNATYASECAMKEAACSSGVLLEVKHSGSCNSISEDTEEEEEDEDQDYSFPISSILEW

[14] = biological target: Fibroblast growth factor 2 (Homo sapiens) (UniProt P09038); assay: basic fibroblast growth factor binding to printed compounds – biochemical, small-molecule microarray, 635/667 nm fluorescence, primary screen (AID 1133); conditions: FGF2, fluorescence 635/667, higher = more signal
Sequence of Fibroblast growth factor 2 (Homo sapiens) (P09038 whole entry, looked up): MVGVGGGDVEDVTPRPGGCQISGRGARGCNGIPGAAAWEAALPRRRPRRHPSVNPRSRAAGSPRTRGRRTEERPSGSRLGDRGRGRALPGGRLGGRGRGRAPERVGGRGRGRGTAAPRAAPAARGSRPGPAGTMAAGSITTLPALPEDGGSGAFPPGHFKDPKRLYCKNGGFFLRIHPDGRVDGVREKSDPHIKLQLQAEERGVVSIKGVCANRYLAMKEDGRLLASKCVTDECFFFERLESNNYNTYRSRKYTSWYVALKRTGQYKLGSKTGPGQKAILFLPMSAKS

[15] = JC-1 mitochondrial potential readout, lung cancer cells – cell-based, A549, JC-1 fluorescence, basal, 24 h, 100 nL, profiling panel (AID 1138); conditions: higher = more signal;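 further: A549 lung adenocarcinoma cells under basal conditions with no added stimulus; test concentration not given here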
Lefty1 = Lefty1 protein binding to printed compounds – biochemical, small-molecule microarray, 635/667 nm fluorescence, primary screen (AID 1139); conditions: fluorescence 635/667, higher = more signal
[16] = tested on: wheat germ agglutinin (Triticum aestivum), Alexa647-labelled; assay: Alexa647-WGA lectin binding to printed small molecules – biochemical, small-molecule microarray, 635/667 nm fluorescence, artefact control for SMM control-protein annotation, profiling panel (AID 1140); conditions: WGA-A647 binding, 635 nm fluorescence, higher = more signal;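 further: score merges 667 nm feature emission with signal to noise over triplicate slides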
[17] = biological target: Luciferin 4-monooxygenase (Photinus pyralis) (UniProt P08659); assay: inhibition of purified Photinus pyralis luciferase – biochemical, luminescence, purified enzyme, 2006 set, primary screen (AID 1141); conditions: purified firefly luciferase, SteadyGlo luminescence, 30 min; higher = more signal, called active from +8 up or from −8 down;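 further: cell-free assay with purified firefly luciferase at 100 ng per well in PBS; test concentration not given here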
Sequence of Luciferin 4-monooxygenase (Photinus pyralis) (P08659 whole entry, looked up): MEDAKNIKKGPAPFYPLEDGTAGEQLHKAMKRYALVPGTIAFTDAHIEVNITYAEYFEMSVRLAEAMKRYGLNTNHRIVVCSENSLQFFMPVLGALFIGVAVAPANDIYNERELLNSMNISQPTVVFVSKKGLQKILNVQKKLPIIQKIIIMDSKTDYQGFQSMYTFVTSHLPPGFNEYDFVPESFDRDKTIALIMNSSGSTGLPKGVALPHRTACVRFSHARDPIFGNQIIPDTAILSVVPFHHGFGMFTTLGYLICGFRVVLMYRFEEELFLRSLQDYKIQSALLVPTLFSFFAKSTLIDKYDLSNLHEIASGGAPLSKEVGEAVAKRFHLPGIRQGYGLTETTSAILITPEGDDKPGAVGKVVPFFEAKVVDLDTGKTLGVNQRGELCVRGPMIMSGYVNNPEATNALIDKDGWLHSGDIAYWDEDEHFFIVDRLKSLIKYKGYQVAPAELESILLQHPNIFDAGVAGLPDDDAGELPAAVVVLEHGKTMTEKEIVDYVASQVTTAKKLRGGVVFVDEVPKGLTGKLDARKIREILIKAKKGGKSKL

Structure (SMILES)	composite z-score (Albumin (Bos taurus))	composite Z-score [1]	composite z-score [2]	composite z-score [3]	composite z-score [4]	composite z-score [5]	composite z-score [6]	composite z-score (Sam68 (KHDRBS1))	composite z-score [7]	composite z-score [8]	composite z-score [9]	composite z-score [10]	composite z-score [11]	composite z-score [12]	composite z-score [13]	composite z-score [14]	z-score [15]	composite z-score (Lefty1)	composite z-score [16]	z-score [17]
CN(C)CCCNC(=O)[C@@]1(Cc2ccccc2I)c2ccccc2C(=O)N(Cc2ccccc2)[C@H]1c1ccc(CO)cc1	-0.6	-0.307 (inactive)	-0.467	-0.247	0.362	3.21	1.41	1.3	0.613	1.09	1.88	1.26	0.658	0.512	1.28	1.58	0.893	0.239	-0.0325	0.936 (inactive)
NCCCC[C@@H]1NC(=O)[C@H]2C[C@@H](C(=O)O)[C@@H](c3cccc(OCCO)c3)N2C1=O	0.294	1.71 (inactive)	0.526	-0.0106	0.396	2.88	0.521	1.29	1.39	1.1	3	1.26	0.188	0.577	1.41	1.69	-1.44	1.64	1.44	-1.08 (inactive)
COCCOC(=O)N1C(=O)[C@@]2(c3cc(C#CC4=CCCCC4)ccc31)[C@H](C(=O)N1CCc3cc(OC)c(OC)cc3C1)[C@H]1C(=O)O[C@H](c3ccccc3)[C@H](c3ccccc3)N1[C@@H]2c1ccc(O)cc1	0.482	0.334 (inactive)	0.285	0.307	0.267	1.32	0.858	1.1	0.463	1.19	1.62	1.2	0.596	0.947	0.861	0.998	-0.608	0.917	0.854	-0.914 (inactive)
CC(C)(C)N1CC=CC23O[C@@H]4/C=C\CCCOC(=O)C4[C@H]2C(=O)N(CCCCCCO)[C@@H]3C1=O (stereo not given in full)	0.708	-0.617 (inactive)	-0.284	-0.117	0.938	0.185	0.495	-1.35	-1.25	-1.42	3.08	-0.444	-0.639	-1.01	-0.93	-0.502	1.2	-1.11	0.0119	-0.854 (inactive)
COc1cccc(OC)c1C(=O)O[C@H]1[C@@H]2OC(=O)[C@H](Cc3cccc(Br)c3)C/C=C/C[C@@H](Cc3cccc(Br)c3)C(=O)O[C@H]2[C@@H](OC)O[C@@H]1CO	0.33	0.878 (inactive)	-0.122	-0.105	0.628	1.2	0.56	1.06	0.351	0.293	0.267	1.1	0.573	0.383	1.38	1.28	1.27	0.742	0.0452	-0.21 (inactive)
CCOC(=O)C[C@H]1[C@H](OC(=O)c2ccc(C(=O)c3ccccc3)cc2)[C@@H](NC(=O)c2ccc3ccccc3c2)c2cc(OCCCO)ccc2N1C(=O)c1ccc2ccccc2n1	0.544	0.159 (inactive)	0.134	0.0683	0.342	0.853	0.653	1.09	0.345	0.707	0.565	0.578	0.44	0.892	0.331	0.851	2.1	0.704	0.0601	-0.818 (inactive)
CCCCC=C[C@@H](NC(=O)c1ccc(C(F)(F)F)cc1)c1ccccc1	-0.81	0.734 (inactive)	-0.165	-0.125	-0.273	0.0379	-0.0554	-0.0265	-0.94	-0.792	0.3	-0.839	0.185	-2.63	-0.21	-0.908	0.798	-0.671	0.052	1.02 (inactive)
COc1ccc(NN2C(C(O)c3ccc(OC)cc3)C=CC3C(=O)N(C4CCCCC4)C(=O)C32)cc1 (stereo not given)	0.828	0.297 (inactive)	0.124	-0.0037	0.405	1.1	0.0023	1.28	-0.138	0.872	0.679	1.18	0.349	0.92	0.977	-0.0659	0.017	0.433	0.701	1.25 (inactive)
O=C(NCC(F)(F)F)[C@@H]1c2ccccc2C(=O)N(CC23CC4CC(CC(C4)C2)C3)[C@H]1c1ccc(CO)cc1	0.15	0.251 (inactive)	0.0981	-0.147	0.25	0.699	0.622	1.27	0.162	0.734	1.08	0.722	1.46	0.378	1.16	1.15	0.588	0.827	0.393	0.972 (inactive)
CCCC[C@@H]1C[C@H]1[C@@H](NC(=O)Cc1ccccc1)c1ccc(Cl)cc1	1.1	0.491 (inactive)	0.532	-0.129	0.69	2.76	0.323	1.31	-1.01	1.16	1.84	1.18	1.53	1.02	0.841	-0.272	-2.79	-0.297	1.25	0.957 (inactive)
CC(=O)c1ccc(C(O)C2C=CC3C(=O)NC(=O)C3N2Nc2ccc(Cl)cc2Cl)cc1 (stereo not given)	0.843	0.0186 (inactive)	-0.0151	-0.0097	0.759	2.15	-0.227	-0.0077	0.0823	-0.185	1.48	-0.106	-0.363	-0.131	0.504	-0.115	-0.76	-0.0596	0.564	0.284 (inactive)

Reference: PubChem BioAssay
